# Records with an inconclusive call do not appear. The source made the active and inactive calls. The call rests on the fitted dose curve; in most records, active means well fitted cell-killing curve with a large enough effect; inconclusive means small, poorly fitted or top-dose-only effect; inactive means flat fitted curve, though single readings scatter.
# Assay: Cell Viability - LYMP2-006 (AID 978); further: nearly all actives have a fitted effect of over 60% in size
# Conditions: LYMP2-006 lymphoblastoid cell viability, qHTS; series mostly up to 92.2 µM; activity change, negative = cytotoxicity: at the top concentration
# From the text: NIH Chemical Genomics Center [NCGC]
# NIH Molecular Libraries Screening Centers Network [MLSCN]
# National Institutes of Environmental Health Sciences [NIEHS]
# National Toxicology Program [NTP]
# We have developed a 1536-well cell-based assay for quantitative high throughput screening (qHTS) against a number of cell lines to determine in vitro cytotoxicity of small molecules. This particular assay uses a human lymphoblastoid cell line (LYMP2-006) purchased from Coriell Institute for Medical Research.
# NCGC Assay Protocol Summary:
# The CellTiter-Glo luminescent cell viability assay (Promega) is a homogeneous method to measure the number of viable cells in culture. The end point readout of this assay is based on quantitation of intracellular ATP, an indicator of metabolic activity, using the luciferase reaction. Luciferase catalyzes the oxidation of beetle Luciferin to oxyluciferin and light in the presence of ATP. The luminescent signal is proportional to amount of ATP present.
# Using the CellTiter-Glo luminescent cell viability assay, the amount of cellular ATP was measured in the lymphoblastoid cell line with complete culture medium following compound treatment for 24 hours. The assay was performed in opaque white Kalypsys 1536-well plates. In the screen, tetraoctylammonium bromide was used as positive control. Library compounds were measured for their ability to cause acute toxicity in the cell line, as reflected by a decrease in intracellular ATP levels, in a concentration-dependent manner. […] AC50 values were determined from concentration-response data modeled with the standard Hill equation.
# qHTS protocol for CellTiter Glo lymphoblastoid cellular assay
# [Step] [Parameter] [Value] [Description]
# 1. Reagent; 5 uL; 2500 lymphoblastoid cells/well
# 2. Time; 5 hr; 37 C incubation
# 4. Controls; 23 nL; Tetraoctylammonium bromide 6.4pM to 92 uM
# 5. Time; 24 hr; 37 C incubation
# 6. Reagent; 5 uL; CellTiter Glo reagent
# 7. Time; 30 min; Room Temperature
# 8. Detection; Luminescence; Viewlux plate reader
# Keywords: cell viability, cytotoxicity, lymphoblastoid cell line, luminescence, NTPHTS, NTPHTS_NCGC, NIEHS, DSSTox, MLSMR, MLSCN, NIH Roadmap, qHTS, NCGC
# On the % scale 0 is the no-effect control and ±100 the full control effect; potency means the concentration at half of the fitted maximal effect.
Compound,"activity change, negative = cytotoxicity",Potency
O=C(O)CCCCC(=O)O,2.43% (inactive),
COC1=CC(=O)C[C@@H](C)[C@]12Oc1c(Cl)c(OC)cc(OC)c1C2=O,-25.4% (inactive),
CC/C(=C(/CC)c1ccc(O)cc1)c1ccc(O)cc1,-27.2% (inactive),
C=CCc1ccc(O)c(OC)c1,-4.99% (inactive),
CC(=O)O[C@]1(C(C)=O)CC[C@H]2[C@@H]3C[C@H](C)C4=CC(=O)CC[C@]4(C)[C@H]3CC[C@@]21C,,39.8 µM (active)
CC(O)C(=O)O (stereo not given),5.46% (inactive),
Nc1ccc(C(=O)O)cc1,-10.7% (inactive),
CN(C)/N=N/c1nc[nH]c1C(N)=O,-10.1% (inactive),
CC(=O)Oc1ccc(C(c2ccc(OC(C)=O)cc2)c2ccccn2)cc1,5.5% (inactive),
NC(=NCCCCCCN=C(N)/N=C(\N)Nc1ccc(Cl)cc1)/N=C(\N)Nc1ccc(Cl)cc1,,39.8 µM (active)
CC(C)(C)CC(C)(C)c1ccc(OCCOCC[N+](C)(C)Cc2ccccc2)cc1,,25.1 µM (active)
C[C@]12CC[C@@H]3c4ccc(O)cc4CC[C@H]3[C@@H]1CC[C@@H]2O,-15.8% (inactive),
CCCCCCc1ccc(O)cc1O,-4.86% (inactive),
O=C1OC(c2ccc(O)cc2)(c2ccc(O)cc2)c2ccccc21,-4.55% (inactive),
O=c1ccc2ccccc2o1,-8.21% (inactive),

# Source: PubChem BioAssay (NCATS)
